Laboratory results as given in PubChem BioAssay (NCI).
This is part of a sample that, as a whole, favours compounds with a hit. Of some 83,000 tested, about 20% had one in any assay.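 For each line, cells grew in 96-well plates with the test compound present at a single concentration for 48 hours.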 A number with no mark means an inactive call. Activity calls are given as the source filed them. The calls were made as follows: active = growth percent below 10; inactive = the rest.

Assays:
Experiment in all cases: NCI-60 one-dose screen, 48 h (100 = growth as untreated, 0 = no growth, -100 = all killed)
Conditions in all cases: 10 µM unless noted
HCT-15 colon = tested on: HCT-15 colon
HT29 colon = tested on: HT29 colon
SNB-19 CNS = tested on: SNB-19 CNS
U251 CNS = tested on: U251 CNS
SK-MEL-5 melanoma = tested on: SK-MEL-5 melanoma
UACC-62 melanoma = tested on: UACC-62 melanoma
LOX IMVI melanoma = tested on: LOX IMVI melanoma
SK-MEL-28 melanoma = tested on: SK-MEL-28 melanoma
PC-3 prostate = tested on: PC-3 prostate

Row | Compound | growth (HCT-15 colon) | growth (HT29 colon) | growth (SNB-19 CNS) | growth (U251 CNS) | growth (SK-MEL-5 melanoma) | growth (UACC-62 melanoma) | growth (LOX IMVI melanoma) | growth (SK-MEL-28 melanoma) | growth (PC-3 prostate)
1 | CCCc1cc(=O)n2c(C(=O)Nc3ccc(F)cc3)c(C(=O)Nc3ccc(F)cc3)sc2n1 | 83% [30 µM] | 53.8% [30 µM] | 48.4% [30 µM] | 41.6% [30 µM] | 82.8% [30 µM] | 84% [30 µM] | 65.1% [30 µM] | 77.7% [30 µM] | –
2 | COc1ccc(SC2c3ccc(C)cc3Oc3nc(N)c(C#N)c(N)c32)cc1 (configuration not stated) | -79.9% (active) | -65.1% (active) | -69.3% (active) | -93.3% (active) | – | -46.2% (active) | -94.3% (active) | -82.3% (active) | -67.9% (active)
3 | CCc1nc(N)nc(N)c1C#CC(C)c1cc(-c2ccnc(C)c2)c2oc(C)nc2c1 (configuration not stated) | 10.7% | 6.46% (active) | 7.53% (active) | 3.52% (active) | – | -12.3% (active) | -18.8% (active) | 41.1% | 16.5%
4 | Nc1ccc(-c2cc3c(Nc4ccc(Oc5cccc(C(F)(F)F)c5)c(Cl)c4)ncnc3s2)cc1 | 44.6% | 64% | 89.8% | 79% | 70.9% | 81.9% | 50.1% | – | –
5 | COc1cc(-c2nn(C)nc2-c2cc3ccccc3s2)cc(OC)c1OC | 16.9% | -1.21% (active) | 26.7% | 20.9% | – | 26% | – | 57.6% | 21.9%
6 | CC[C@@H]1O[C@H](O[C@@H](c2cnc[nH]2)[C@H](NC(=O)c2nc([C@H](CC(N)=O)NC[C@@H](N)C(N)=O)nc(N)c2C)C(=O)N[C@H](C)[C@H](O)[C@H](C)C(=O)N[C@@H](C(=O)NCCc2nc(-c3nc(C(=O)NCCCCN=C(N)N)cs3)cs2)[C@@H](C)O)[C@H](O[C@@H]2O[C@H](CO)[C@H](O)[C@H](OC(N)=O)[C@@H]2O)[C@H](C)[C@@H]1C | 45.1% | 53.9% | 45.9% | – | – | 37.5% | – | 87.6% | 71.2%
7 | CC1=C(O)C(=O)C(C(C#N)(C#N)C(C#N)C#N)C1 (configuration not stated) | 98.9% | 111% | 108% | – | – | 97.6% | 96.5% | 114% | 106%
8 | CC(O)CN1CC(O)=C(c2nc3ccccc3s2)C1=N (configuration not stated) | 158% | 104% | 96.5% | 157% | 105% | 102% | 211% | 131% | –
9 | COc1ccc2c(c1)c(-c1nonc1-c1cn(C)c3ccccc13)cn2C | 25.7% | 8.38% (active) | 34.9% | 32.8% | 13.3% | 38% | 47.2% | 63.1% | –
10 | COc1ccc(C2CC(c3ccc(Cl)cc3)=NN2/C=C2\SC(=S)N(NC(=O)Cc3ccccc3Nc3c(Cl)cccc3Cl)C2=O)cc1 (configuration not stated) | 68.7% | 57.7% | 18.2% | 54.1% | 81.9% | 63.2% | 26.9% | 92.1% | –
11 | O=Nc1c(O)c(Cl)cc2ccccc12 | 87.9% | 83.1% | 88.9% | – | – | 77.5% | 72.4% | 92.1% | 66.7%
12 | O=C(COc1cccc(/C=C2\COc3ccc(Cl)cc3C2=O)c1)c1ccc(Cl)cc1 | 82% | 97.7% | 90.5% | 87.5% | 94.3% | – | 76.1% | 119% | –
13 | Cc1ccc2c(C(C[N+](=O)[O-])c3ccccc3F)c(-c3ccccc3)[nH]c2c1 (configuration not stated) | 25.7% | 6.14% (active) | 49.1% | 25.3% | 48.1% | 42.4% | 36.4% | 63% | –
14 | Cn1c(NCCc2ccc(O)c(O)c2)nc2c1c(=O)n(Cc1ccc(Br)cc1)c(=O)n2C | 42.7% | 96.8% | 79.8% | 82.8% | 57.6% | 82% | 87.9% | 82.6% | –
15 | Cn1c(=O)c2c(nc3n(-c4ccc(Cl)cc4Cl)c(Sc4nc(-c5ccccc5)c(C#N)c(=O)[nH]4)cn23)n(C)c1=O | 63.1% | 57.1% | 24.7% | – | 90.4% | – | 33.5% | 87.8% | 75.7%
16 | C=C(C)[C@@H]1CC[C@]2(C(=O)OC)CC[C@]3(C)[C@H](CC[C@@H]4[C@@]5(C)C/C(=C/c6ccc(OC)cc6)C(=O)C(C)(C)[C@@H]5CC[C@]43C)[C@@H]12 | 59.6% | 32.1% | 108% | – | 95.8% | 99.7% | 79.6% | 102% | 84.9%
17 | CC(C)c1c(C(=O)c2ccccc2)c(-c2ccccc2)c(-c2ccc(F)cc2)n1CC[C@@H](O)C[C@@H](O)CC(=O)O | 47.5% | 106% | 57.4% | – | – | 16.6% | – | 65.4% | 37%
18 | COc1cc2c(cc1-c1c(C)noc1C)ncc1nc(C3CCOCC3)n([C@@H](C)COC(F)F)c12 | 24.5% | 18.8% | 56.6% | 53.3% | – | – | 24.2% | 53.5% | 39.2%
19 | CCCCC[C@H]1C/C=C2/C(=O)C=C[C@@H]2C/C=C\CCCC(=O)O1 | -18.8% (active) | -69.1% (active) | 1.16% (active) | -78.2% (active) | – | – | -79.1% (active) | – | -38.4% (active)
20 | COc1ccc(S(=O)(=O)N2CCCCC2)cc1NC(=O)c1[nH]c(C)c2c1CCCCC2=O | 5.16% (active) | 11% | – | 23.4% | -24.4% (active) | 14.5% | – | 48.1% | –
21 | Cn1ccnc1C(=O)/C=C/c1ccc(CC(=O)Nc2ccccc2)cc1 | 6.26% (active) | 5.1% (active) | 10.3% | – | – | 26.7% | 8.77% (active) | 55% | 25.7%
22 | C#CC(F)(F)[C@]1(O)CC[C@H]2[C@@H]3CCC4=CC(=O)CCC4=C3[C@@H](c3ccc(C(C)=O)cc3)C[C@@]21C | 89.6% | 1.5% (active) | 95.6% | 75.5% | – | 80.2% | 48.9% | 107% | 37%
23 | CCOc1nc(-c2ccccc2)cc2c(O)c(C(=O)N/N=C/c3ccc(O)cc3O)[nH]c(=O)c12 | 23.9% | 48.3% | 43.2% | 21.2% | 21.9% | – | -0.51% (active) | 60% | –
24 | COc1ccc2c(c1)C(=O)/C(=C/c1cccnc1)CC2 | 92.8% | 92.5% | 88.7% | 86.7% | – | – | 88.5% | – | 101%
25 | Nc1ccn(-c2ccc(Br)cc2)c(=O)n1 | 119% | 125% | 140% | 104% | 119% | 106% | 105% | 137% | –
26 | Cc1ccc2c(C(C[N+](=O)[O-])c3ccccc3)c(-c3ccccc3)[nH]c2c1 (configuration not stated) | 18.8% [9.5 µM] | 0.357% [9.5 µM] (active) | 37.4% [9.5 µM] | 25% [9.5 µM] | 32.8% [9.5 µM] | 38% [9.5 µM] | 28.5% [9.5 µM] | 49.3% [9.5 µM] | –
27 | CC/C=C\C[C@H]1C/C=C2/C(=O)C=C[C@H]2C/C=C\CCCC(=O)O1 | 29.8% | 6.12% (active) | 40.3% | 10.4% | – | – | 6.07% (active) | – | 36%
28 | O=S(=O)(Nc1ccc(OC(F)F)cc1)c1ccc(-c2cnc(C3CC3)o2)cc1 | 38.4% | 55.6% | 75.8% | – | 57.7% | 44% | 72% | 85.3% | 67.6%
29 | CCN(CC)c1ccc(-c2cc(-c3cc(OC)c(OC)c(OC)c3)nc(N3CCOCC3)c2C#N)cc1 | 10.7% | 2.21% (active) | 79% | 36.7% | – | -58% (active) | -77.3% (active) | – | –
30 | C#Cc1cccc(NC(=O)c2ccccc2NC(=O)CCl)c1 | 68.7% [8.25 µM] | 86.1% [8.25 µM] | 74.2% [8.25 µM] | 74.6% [8.25 µM] | 87.7% [8.25 µM] | 85.1% [8.25 µM] | 91.4% [8.25 µM] | 102% [8.25 µM] | –
